# Test results published in PubChem BioAssay (NCI).
# Several values for one entry are separate records, joined by “and”; a condition that tells them apart may be missing. Equal values may be shown once. This is part of a sample that, as a whole, favours compounds with a hit. Of some 83,000 tested, about 20% had one in any assay.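 A percent growth of 40 corresponds to 60% growth inhibition; 0 means no net growth; -100 means all cells died. Active threshold: below 10.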 Activity calls are given as the source filed them.
# Experiments:
# Assay in all cases: NCI-60 one-dose screen, 48 h (100 = growth as untreated, 0 = no growth, -100 = all killed)
# Conditions in all cases: 10 µM unless noted
# HCT-15 colon = test system: HCT-15 colon
# HT29 colon = test system: HT29 colon
# SNB-75 CNS = test system: SNB-75 CNS
# SNB-19 CNS = test system: SNB-19 CNS
# U251 CNS = test system: U251 CNS
# PC-3 prostate = test system: PC-3 prostate
# SK-MEL-5 melanoma = test system: SK-MEL-5 melanoma
# UACC-62 melanoma = test system: UACC-62 melanoma
# LOX IMVI melanoma = test system: LOX IMVI melanoma
# SK-MEL-28 melanoma = test system: SK-MEL-28 melanoma
Structure (SMILES),growth (HCT-15 colon),growth (HT29 colon),growth (SNB-75 CNS),growth (SNB-19 CNS),growth (U251 CNS),growth (PC-3 prostate),growth (SK-MEL-5 melanoma),growth (UACC-62 melanoma),growth (LOX IMVI melanoma),growth (SK-MEL-28 melanoma)
CCCCCCCCCCCCCCCCCCOc1cccc(CC(=O)OCC[N+](CC)(CC)CC)c1,81.3% (inactive),64.5% (inactive),61.9% (inactive),38.3% (inactive),37.6% (inactive),55.4% (inactive),29.8% (inactive),63% (inactive),56.5% (inactive),92.8% (inactive)
Nc1ccc(S(=O)(=O)c2ccc(N)cc2)cc1,114% (inactive) and 106% (inactive),106% (inactive) and 98.1% (inactive),87.8% (inactive),100% (inactive) and 104% (inactive),94.6% (inactive) and 106% (inactive),85.2% (inactive) and 94.1% (inactive),92.8% (inactive) and 108% (inactive),98.7% (inactive) and 104% (inactive),94.6% (inactive) and 102% (inactive),114% (inactive) and 102% (inactive)
O=C1OCC2=C1C(c1cccc([N+](=O)[O-])c1)c1cc3c(cc1N2CCO)CCC3 (stereo not given),9.41% (active),3.43% (active),41.9% (inactive),25% (inactive),13.8% (inactive),21.7% (inactive),1.24% (active),43.9% (inactive),20.5% (inactive),53.7% (inactive)
COc1cc(/C=C(/c2ccccc2)[N+](=O)[O-])c(OC)c2c1OCO2,-30% (active),1.28% (active),-92.6% (active),-17.1% (active),-92.9% (active),-50.5% (active),-40.9% (active),-29.2% (active),-87.6% (active),-12.1% (active)
O=C1/C(=C/c2ccccc2[N+](=O)[O-])Cc2ccccc21,-56.9% (active) and 5.02% (active),-44% (active) and -37.1% (active),40.8% (inactive) and 43.5% (inactive),93.7% (inactive) and 74.1% (inactive),24.9% (inactive) and 32.7% (inactive),27.2% (inactive) and 30.4% (inactive),47.2% (inactive) and 69.5% (inactive),29.5% (inactive) and 25.5% (inactive),-61.1% (active) and 5.09% (active),45.9% (inactive) and 4.22% (active)
C=C1C(=O)O[C@H]2[C@H]1CC/C(COC(=O)NCCCCNC(=O)OC/C1=C/CC[C@@]3(C)O[C@H]3[C@H]3OC(=O)C(=C)[C@@H]3CC1)=C\CC[C@@]1(C)O[C@@H]21,81.6% (inactive),5.38% (active),49.5% (inactive),90.9% (inactive),73.6% (inactive),67.7% (inactive),76.8% (inactive),-20.8% (active),-22.5% (active),-10.1% (active)
CNC(=O)c1cc(Oc2ccc3nc(NC(=O)Nc4ccc(C(F)(F)F)cc4)sc3c2)ccn1,54.2% (inactive),78.4% (inactive),29.1% (inactive),79.3% (inactive),22.4% (inactive),58.8% (inactive),56.9% (inactive),56% (inactive),48.1% (inactive),68.9% (inactive)
C=C(CN1CC=CCC1)[C@@H]1CC[C@]2(COC(C)=O)CC[C@]3(C)[C@H](CC[C@@H]4[C@@]5(C)CC[C@H](O)C(C)(C)[C@@H]5CC[C@]43C)[C@@H]12,101% (inactive),79.7% (inactive),98.9% (inactive),97.1% (inactive),92.8% (inactive),79.6% (inactive),99.3% (inactive),92.3% (inactive),100% (inactive),105% (inactive)
O=C(c1cccc(Br)c1)N1CCN(c2ccnc3cc(Cl)ccc23)CC1,90.3% (inactive),81.7% (inactive),117% (inactive),85.1% (inactive),78.2% (inactive),79% (inactive),82.2% (inactive),70.1% (inactive),102% (inactive),95.7% (inactive)
Cc1nc2cccc(NCCCCC(=O)NO)c2c(=O)n1-c1ccccc1,71.6% (inactive),52.1% (inactive),45.1% (inactive),65.5% (inactive),70.2% (inactive),63% (inactive),34.9% (inactive),31.8% (inactive),75.8% (inactive),58.3% (inactive)
COc1ccccc1/C=C1\COc2ccc(O)cc2C1=O,48.7% (inactive),51.6% (inactive),96% (inactive),90.6% (inactive),62.3% (inactive),75.8% (inactive),66.5% (inactive),69.1% (inactive),34.6% (inactive),101% (inactive)
O=c1cc(N/N=C/c2ccc(F)cc2)c2cc(Cl)ccc2[nH]1,83.4% (inactive),88.4% (inactive),131% (inactive),91.1% (inactive),94.4% (inactive),-43% (active),11.6% (inactive),80.4% (inactive),95.6% (inactive),90% (inactive)
CC(=O)N1N=C(c2ccc(F)cc2)CC1c1sc(N(C)Cc2ccccc2)nc1Cl (stereo not given),88.5% (inactive),94.4% (inactive),92.3% (inactive),101% (inactive),98.5% (inactive),86.3% (inactive),103% (inactive),81.2% (inactive),96.4% (inactive),114% (inactive)
O=C1C=CC(=O)N1c1ccc2ccccc2c1,56.3% (inactive) and 91.1% (inactive),-42.9% (active) and 32.6% (inactive),88.9% (inactive) and 105% (inactive),103% (inactive) and 107% (inactive),95.9% (inactive) and 96.5% (inactive),91% (inactive) and 90% (inactive),106% (inactive) and 102% (inactive),98.8% (inactive) and 93.6% (inactive),91.6% (inactive) and 77.6% (inactive),110% (inactive) and 116% (inactive)
Cc1c(CC(=O)OCCO)cc(-c2ccc(Cl)cc2)n1-c1ccccc1,94.4% (inactive),101% (inactive),65.9% (inactive),95.3% (inactive),91.7% (inactive),101% (inactive),88.8% (inactive),77.7% (inactive),94% (inactive),109% (inactive)
CN(C)C(=O)c1cc2cnc(Nc3ccc(-c4csc5c(=S)cc(N6CCOCC6)oc45)cc3)nc2n1C1CCCC1,7.32% (active),5% (active),-37.4% (active),10.6% (inactive),7.08% (active),-4.89% (active),-30.4% (active),-35.8% (active),-39.8% (active),9.77% (active)
Cc1cnc(C(=O)NNc2nc3sc4c(c3c(=O)[nH]2)C(C)CCC4)cn1 (stereo not given),26% (inactive),27.9% (inactive),36.8% (inactive),22.3% (inactive),10.4% (inactive),29.7% (inactive),-38.1% (active),8.87% (active),0.703% (active),23.3% (inactive)
O=c1c2c([nH]c3ccccc13)CCCC2,94.8% (inactive) and 23.8% (inactive),102% (inactive) and 2.59% (active),33.5% (inactive),102% (inactive) and 56.9% (inactive),97.4% (inactive) and 24.3% (inactive),85.3% (inactive) and 57.9% (inactive),99.3% (inactive) and 37.5% (inactive),89.6% (inactive) and 53.7% (inactive),102% (inactive) and 37.3% (inactive),106% (inactive) and 53.8% (inactive)
Cc1nc(-n2[nH]c(=O)ccc2=O)sc1N=Nc1ccccc1,101% (inactive),110% (inactive),95.7% (inactive),99.3% (inactive),100% (inactive),95.8% (inactive),97.4% (inactive),93.3% (inactive),102% (inactive),103% (inactive)
N=C(N)c1ccc(-c2ccc(-c3ccc(F)cc3)s2)nc1,10.4% (inactive),8.67% (active),100% (inactive),80.1% (inactive),22.3% (inactive),65.3% (inactive),77% (inactive),95.9% (inactive),18.6% (inactive),102% (inactive)
O=S(=O)(Nc1cc(Sc2cccc3cccnc23)c(O)c2ccccc12)c1ccc(F)cc1,-42.9% (active),-40.9% (active),63.8% (inactive),42.1% (inactive),5.35% (active),17% (inactive),-40.2% (active),-26.9% (active),-60.7% (active),-16.2% (active)
O=C1/C(=C/c2ccc(-c3cccc(C(F)(F)F)c3)o2)SC(=S)N1CCc1ccc(O)cc1,68.6% (inactive),80.4% (inactive),56.7% (inactive),104% (inactive),87.2% (inactive),62.6% (inactive),90.1% (inactive),59% (inactive),68.7% (inactive),95.8% (inactive)
COc1ccc(/C=C2/C(=O)N=C3N2NC(c2ccccc2)=CN3c2ccccc2)cc1,109% (inactive),109% (inactive),98.1% (inactive),97.7% (inactive),99.4% (inactive),96.1% (inactive),97.4% (inactive),94.2% (inactive),87.8% (inactive),108% (inactive)
